According to PubChem BioAssay (Tox21):
Unmarked numbers belong to inactive results. Inconclusive results are not listed. Entries that show only a call come without a potency. The source made the active and inactive calls. Unless noted, calls follow the shape of the dose curve; as a rule, active = well fitted curve in the direction sought with a large enough effect in the repeat runs; inconclusive = weak or mixed curves; inactive = no such curve, though single readings can be large; an effect the other way counts as inactive or inconclusive.

What was measured:
[1] = biological target: Thyrotropin receptor (Homo sapiens) (UniProt P16473); test: qHTS assay to identify small molecule antagonists of the thyroid stimulating hormone receptor (TSHR) signaling pathway (AID 1259385; calls by dose curve; also: nearly all actives have a fitted effect of over 20% in size)
Outline: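 TSHR-HEK293 cells were plated and held 18 h at 37C/5% CO2, then given compound plus Ro20-1724 and stimulated with TSH at 1.5 ng/mL final. After 30 min at room temperature, cAMP was detected with cAMP-d2/anti-cAMP-cryptate (1 h) by fluorescence.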

[2] = qHTS assay to identify small molecule agonists of the estrogen receptor alpha (ER-alpha) signaling pathway in the presence of an antagonist - cell viability counter screen (AID 1259386);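 also: series mostly up to about 92 µM; cells exposed to compounds for 22 h at 37 °C before the viability read; nearly all actives have a fitted effect of over 30% in size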
Outline: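 Read-out: CellTiter-Fluor fluorescence after 1hr reagent incubation, measured in the same wells as the luciferase readout. VM7Luc4E2 cells were exposed to 15 compound concentrations with 10.0nM ICI-182,780 for 22hr at 37C.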

[3] = qHTS assay to identify small molecule antagonists of the progesterone receptor (PR) signaling pathway - cell viability counter screen (AID 1346798); also: series mostly up to about 92 µM; nearly all actives have a fitted effect of over 50% in size
Outline: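 Measures cytotoxicity in parallel with the PR antagonist reporter read: HEK293T PR-UAS-bla cells get compound and R5020 for 16 hr, and remaining viable cells are quantified by CellTiter-Glo luminescence.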

[4] = qHTS assay to identify small molecule agonists of the progesterone receptor (PR) signaling pathway - cell viability counter screen (AID 1346799; calls by dose curve; also: nearly all actives have a fitted effect of over 45% in size)
Outline: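 Using the same plates as the PR reporter screen, HEK293T PR-UAS-bla cells received compounds for 16 hr at 37C and were then lysed with CellTiter-Glo; luminescence was read 30 min later at room temperature.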

[5] = qHTS assay to identify small molecule antagonists of the TGF-beta/Smad signaling pathway - cell viability counter screen (AID 1346824); also: nearly all actives have a fitted effect of over 50% in size
Outline: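 SBE-bla HEK 293T cells were plated overnight at 37 C, then given compounds in DMSO plus TGF-beta1 (added as 0.25 ng/mL solution) for 5 hr. After the bla read, CellTiter-Glo was added to the same wells and luminescence read after 30 min at room temperature.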

[6] = qHTS assay to identify small molecule agonists of the TGF-beta/Smad signaling pathway - cell viability counter screen (AID 1346829); also: top concentration of the series differs between compounds; nearly all actives have a fitted effect of over 45% in size
Outline: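 Tox21 qHTS format: SBE-bla HEK 293T cells treated with DMSO-dissolved compounds for 5 hr; CellTiter-Glo luminescence after 30 min at room temperature.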

[7] = qHTS assay to identify small molecule agonists of the TGF-beta/Smad signaling pathway (AID 1346859; active = well fitted activation curve with a large enough effect in the signal ratio in the repeat runs, not every such curve was filed as active; the % refers to the signal ratio; also: series mostly up to about 77 µM)
Outline: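 Beta-lactamase reporter activity downstream of Smad binding elements was measured in stably transfected HEK 293T cells; compounds were incubated for 5 hr, substrate for 2 hr at room temperature.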

[8] = biological target: Thyrotropin-releasing hormone receptor (Homo sapiens) (UniProt P34981); test: qHTS assay to identify small molecule antagonists of the thyrotropin-releasing hormone receptor (TRHR) signaling pathway (AID 1346877; active = well fitted inhibition curve with a large enough effect in the repeat runs, not every such curve was filed as active; also: series mostly up to about 51 µM)
Outline: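 HEK293/TRHR cells, 18 h, 37 °C; Ca2+ dye 2 h; cpd 5 min RT; TRH 1 nM final; fluorescence read 3 min, 1 s intervals; 15 concs, triplicate.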

[9] = biological target: Thyrotropin-releasing hormone receptor (Homo sapiens) (UniProt P34981); test: qHTS assay to identify small molecule agonists of the thyrotropin-releasing hormone receptor (TRHR) signaling pathway (AID 1346891; calls by dose curve;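 also: HEK293 cells expressing TRHR with calcium dye readout; series mostly up to about 58 µM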)
Outline: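 Overnight-plated (18 h, 37 °C, 5% CO2) TRHR-Hek293 cells; 2 h calcium dye at 37 °C; compound in DMSO; 3-min kinetic fluorescence read.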

[10] = Human pregnane X receptor (PXR) small molecule agonists, qHTS cell viability counter screen (AID 1346977); also: nearly all actives have a fitted effect of over 50% in size
Outline: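 After a 5hr pre-incubation, PXR-Luc HepG2 cells received compounds plus positive control in DMSO and were kept 24hr at 37C. Cell viability was quantified by fluorescence from CellTiter-Fluor added for the final hour.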

[11] = Caspase-3/7 induction in HepG2 cells by small molecules, qHTS assay (AID 1346978); also: nearly all actives have a fitted effect of over 15% in size
Outline: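 Wild-type HepG2 cells (2,000/well) were settled 5 h at 37 C, 5% CO2, then exposed to compounds in DMSO for 17 h. Caspase-3/7 activity was read by luminescence 30 min after adding Caspase-Glo 3/7 reagent at room temperature.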

[12] = Caspase-3/7 induction in CHO-K1 cells by small molecules, qHTS cell viability counter screen (AID 1346979); also: nearly all actives have a fitted effect of over 35% in size
Outline: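 Multiplexed with Caspase-Glo 3/7 in CHO-K1 cells, this counter screen added CellTiter-Fluor after 16hr of compound exposure and recorded fluorescence 1hr later.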

[13] = Caspase-3/7 induction in CHO-K1 cells by small molecules, qHTS assay (AID 1346980); also: nearly all actives have a fitted effect of over 15% in size
Outline: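 Wild-type cells were seeded at 1,500 per well and settled 5 hr at 37 C, 5% CO2, then exposed to DMSO-dissolved compounds for 17 hr. Caspase-Glo 3/7 reagent was added, and luminescence was read after 30min at room temperature.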

[14] = Caspase-3/7 induction in HepG2 cells by small molecules, qHTS cell viability counter screen (AID 1346981); also: series mostly up to about 92 µM; nearly all actives have a fitted effect of over 30% in size
Outline: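 Fluorescence read-out of live-cell protease activity (CellTiter-Fluor) after 1 hr with reagent. This was measured in the same wells as the caspase-3/7 luminescence, on HepG2 cells exposed to DMSO-dissolved compounds for 16 hr at 37 C.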

[15] = biological target: Nuclear receptor subfamily 1 group I member 2 (Homo sapiens) (UniProt O75469); test: Human pregnane X receptor (PXR) small molecule agonists, qHTS assay (AID 1346982); also: nearly all actives have a fitted effect of over 35% in size; also: potency is read from the fitted curve at half-maximal effect
Outline: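 HepG2 PXR-Luc reporter line, 5% charcoal-stripped FBS; 5 hr pre-incubation, compound (DMSO) 24 hr at 37 C/5% CO2; ONE-Glo 30 min RT; luminescence read-out.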

[16] = biological target: Nuclear receptor subfamily 1 group I member 2 (Rattus norvegicus) (UniProt Q9R1A7); test: Rat pregnane X receptor (rPXR) activation by small molecules, qHTS assay (AID 1346983); conditions: rPXR luciferase reporter cells, One-Glo luminescence, 24 h; stronger effect = higher value; also: nearly all actives have a fitted effect of over 20% in size
Outline: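 Cell-based rPXR luciferase reporter assay, 2,000 cells per well, rested 5hr at 37 C before compound addition in DMSO, then 24 hr at 37 C. One-Glo reagent was added and luminescence read after 30 min at room temperature.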

[17] = biological target: Nuclear receptor subfamily 1 group I member 2 (Homo sapiens) (UniProt O75469); test: CYP3A4 induction through human pregnane X receptor (PXR) by small molecules, qHTS assay (AID 1346984); also: nearly all actives have a fitted effect of over 40% in size
Outline: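 HepG2-derived DPX-2 line carrying PXR plus a CYP3A4-promoter luciferase reporter; cells plated 5 hr, compound-exposed 24 hr at 37C. CYP3A4 activity probed with 3uM (final) Luciferin-IPA for 3hr, then luciferase read after One-Glo.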

[18] = biological target: Nuclear receptor subfamily 1 group I member 2 (Homo sapiens) (UniProt O75469); test: Human pregnane X receptor (PXR) activation by small molecules, qHTS assay (AID 1346985); also: nearly all actives have a fitted effect of over 40% in size
Outline: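 DPX-2 cells (HepG2 co-transfected with a PXR response element and a CYP3A4-promoter luciferase construct) were seeded at 2,000 per well, rested 5 hr at 37C, then exposed to DMSO-dissolved compounds for 24 hr. Activation was read as luciferase luminescence.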

[19] = biological target: Progesterone receptor (Homo sapiens) (UniProt P06401); test: qHTS assay to identify small molecule antagonists of the progesterone receptor (PR) signaling pathway (AID 1346795; active = well fitted inhibition curve with a large enough effect in the signal ratio in the repeat runs, not every such curve was filed as active; the % refers to the signal ratio)
Outline: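 Screening used a GripTite HEK293T line with PR-responsive UAS-beta-lactamase. Cells were challenged with compound in the presence of 1 nM R5020 final for 16 hr at 37C; B/G FRET substrate, 2 hr room temperature, fluorescence.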

Sequence of Thyrotropin-releasing hormone receptor (Homo sapiens) (P34981 whole entry, looked up): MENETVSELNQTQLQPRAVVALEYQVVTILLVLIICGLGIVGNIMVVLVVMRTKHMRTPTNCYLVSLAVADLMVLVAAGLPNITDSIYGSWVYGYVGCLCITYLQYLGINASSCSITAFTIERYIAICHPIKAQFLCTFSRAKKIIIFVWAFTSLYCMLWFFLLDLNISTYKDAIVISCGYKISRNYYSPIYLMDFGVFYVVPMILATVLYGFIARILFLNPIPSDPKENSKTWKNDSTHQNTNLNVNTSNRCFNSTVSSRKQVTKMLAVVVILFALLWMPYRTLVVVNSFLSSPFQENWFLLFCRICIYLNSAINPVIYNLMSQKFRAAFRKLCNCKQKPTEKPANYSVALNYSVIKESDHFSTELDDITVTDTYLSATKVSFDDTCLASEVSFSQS
Sequence of Progesterone receptor (Homo sapiens) (P06401 whole entry, looked up): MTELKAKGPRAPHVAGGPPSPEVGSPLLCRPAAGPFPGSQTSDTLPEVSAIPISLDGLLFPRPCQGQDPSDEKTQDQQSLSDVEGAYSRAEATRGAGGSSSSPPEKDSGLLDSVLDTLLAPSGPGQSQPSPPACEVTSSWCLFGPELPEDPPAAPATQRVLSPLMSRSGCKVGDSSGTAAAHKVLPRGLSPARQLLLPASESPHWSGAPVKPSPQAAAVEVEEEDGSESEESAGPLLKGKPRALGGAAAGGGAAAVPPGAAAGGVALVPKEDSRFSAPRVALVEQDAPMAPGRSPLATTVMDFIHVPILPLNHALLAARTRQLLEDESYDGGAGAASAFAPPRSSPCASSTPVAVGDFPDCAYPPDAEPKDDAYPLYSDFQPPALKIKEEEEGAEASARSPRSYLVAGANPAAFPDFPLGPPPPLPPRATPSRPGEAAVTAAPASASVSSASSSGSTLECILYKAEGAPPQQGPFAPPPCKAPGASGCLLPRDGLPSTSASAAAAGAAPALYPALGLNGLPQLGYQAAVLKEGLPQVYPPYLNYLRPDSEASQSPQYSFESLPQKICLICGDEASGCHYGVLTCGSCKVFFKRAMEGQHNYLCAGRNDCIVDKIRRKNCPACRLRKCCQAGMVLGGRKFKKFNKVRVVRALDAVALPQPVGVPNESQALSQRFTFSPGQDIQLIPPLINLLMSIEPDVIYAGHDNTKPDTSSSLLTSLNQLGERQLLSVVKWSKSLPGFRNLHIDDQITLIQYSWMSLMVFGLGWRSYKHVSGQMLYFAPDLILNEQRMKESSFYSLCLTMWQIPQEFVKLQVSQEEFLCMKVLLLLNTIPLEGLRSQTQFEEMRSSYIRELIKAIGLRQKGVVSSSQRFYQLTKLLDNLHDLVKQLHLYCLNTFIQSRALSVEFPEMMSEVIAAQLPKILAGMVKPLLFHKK
Sequence of Nuclear receptor subfamily 1 group I member 2 (Homo sapiens) (O75469 whole entry, looked up): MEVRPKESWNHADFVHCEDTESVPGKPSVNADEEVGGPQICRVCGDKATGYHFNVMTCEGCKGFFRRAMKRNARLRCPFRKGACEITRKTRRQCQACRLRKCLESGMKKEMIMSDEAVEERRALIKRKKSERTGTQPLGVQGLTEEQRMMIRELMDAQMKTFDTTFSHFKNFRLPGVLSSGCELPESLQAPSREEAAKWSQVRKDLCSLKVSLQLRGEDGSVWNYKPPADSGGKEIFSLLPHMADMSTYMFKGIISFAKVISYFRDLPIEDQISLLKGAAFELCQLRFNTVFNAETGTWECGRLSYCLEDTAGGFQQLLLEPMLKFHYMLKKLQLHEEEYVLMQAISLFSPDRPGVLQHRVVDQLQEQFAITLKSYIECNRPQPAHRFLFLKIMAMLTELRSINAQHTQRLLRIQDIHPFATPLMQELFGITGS
Sequence of Thyrotropin receptor (Homo sapiens) (P16473 whole entry, looked up): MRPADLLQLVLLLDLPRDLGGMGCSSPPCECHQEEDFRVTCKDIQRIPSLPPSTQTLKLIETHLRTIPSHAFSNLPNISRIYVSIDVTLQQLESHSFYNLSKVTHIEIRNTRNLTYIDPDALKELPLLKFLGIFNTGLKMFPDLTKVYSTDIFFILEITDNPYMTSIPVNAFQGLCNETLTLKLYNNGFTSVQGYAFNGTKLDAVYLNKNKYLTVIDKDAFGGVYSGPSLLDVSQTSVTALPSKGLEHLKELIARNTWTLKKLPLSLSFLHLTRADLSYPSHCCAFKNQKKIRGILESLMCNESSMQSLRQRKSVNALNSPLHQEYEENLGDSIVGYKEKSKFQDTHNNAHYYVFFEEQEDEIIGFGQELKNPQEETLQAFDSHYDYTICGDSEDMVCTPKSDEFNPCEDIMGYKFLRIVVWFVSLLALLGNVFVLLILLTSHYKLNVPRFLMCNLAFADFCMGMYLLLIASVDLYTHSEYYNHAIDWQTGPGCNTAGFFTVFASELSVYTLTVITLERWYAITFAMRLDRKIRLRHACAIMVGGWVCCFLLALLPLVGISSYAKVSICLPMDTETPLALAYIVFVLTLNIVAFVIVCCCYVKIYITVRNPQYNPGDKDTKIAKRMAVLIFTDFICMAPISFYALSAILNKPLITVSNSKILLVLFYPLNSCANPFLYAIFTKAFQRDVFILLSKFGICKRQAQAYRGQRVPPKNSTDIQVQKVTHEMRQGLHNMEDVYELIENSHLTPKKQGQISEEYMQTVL
Sequence of Nuclear receptor subfamily 1 group I member 2 (Rattus norvegicus) (Q9R1A7 whole entry, looked up): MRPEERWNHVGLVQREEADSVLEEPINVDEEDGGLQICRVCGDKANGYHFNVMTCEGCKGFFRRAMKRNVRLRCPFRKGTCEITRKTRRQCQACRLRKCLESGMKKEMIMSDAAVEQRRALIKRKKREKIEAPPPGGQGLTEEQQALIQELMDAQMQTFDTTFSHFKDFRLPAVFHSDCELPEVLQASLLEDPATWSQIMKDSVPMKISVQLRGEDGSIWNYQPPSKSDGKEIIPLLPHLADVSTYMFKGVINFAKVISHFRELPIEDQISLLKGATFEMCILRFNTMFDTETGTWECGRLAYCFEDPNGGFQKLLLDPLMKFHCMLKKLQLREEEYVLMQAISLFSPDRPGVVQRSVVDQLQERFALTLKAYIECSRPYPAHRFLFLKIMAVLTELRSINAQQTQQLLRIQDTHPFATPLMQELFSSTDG

Cc1c(NC(C)C)c(=O)n(-c2ccccc2)n1C
Potency [1]: inactive
Potency [2]: inactive
Potency [3]: inactive
Potency [4]: inactive
Potency [5]: inactive
outcome [6]: inactive
outcome [7]: inactive
outcome [8]: inactive
outcome [9]: inactive
Potency [10]: inactive
Potency [11]: inactive
Potency [12]: inactive
outcome [13]: inactive
Potency [14]: inactive
Potency [15]: inactive
max activation [16]: -1.85%
Potency [17]: inactive
Potency [18]: inactive

OCCCC1CCCCC1
Potency [1]: inactive
Potency [2]: inactive
Potency [19]: inactive
Potency [3]: inactive
Potency [4]: inactive
Potency [5]: inactive
outcome [6]: inactive
outcome [7]: inactive
outcome [8]: inactive
outcome [9]: inactive
Potency [10]: inactive
Potency [11]: inactive
Potency [12]: inactive
outcome [13]: inactive
Potency [14]: inactive
Potency [15]: inactive

CCCCNC(=O)NCCCC
Potency [1]: inactive
Potency [2]: inactive
Potency [19]: inactive
Potency [3]: inactive
Potency [4]: inactive
outcome [6]: inactive
outcome [7]: inactive
outcome [8]: inactive
outcome [9]: inactive
Potency [10]: inactive
Potency [11]: inactive
Potency [14]: inactive
Potency [15]: inactive

COc1nc(N)nc2c1ncn2[C@@H]1O[C@H](CO)[C@@H](O)[C@@H]1O
Potency [1]: inactive
Potency [2]: inactive
Potency [19]: inactive
Potency [3]: inactive
Potency [5]: inactive
outcome [6]: inactive
outcome [7]: inactive
outcome [8]: inactive
outcome [9]: inactive
Potency [10]: inactive
Potency [11]: inactive
Potency [12]: inactive
outcome [13]: inactive
Potency [14]: inactive

O=Cc1cccc([N+](=O)[O-])c1
Potency [1]: inactive
Potency [2]: inactive
Potency [19]: inactive
Potency [3]: inactive
Potency [5]: inactive
outcome [6]: inactive
outcome [7]: inactive
outcome [8]: inactive
outcome [9]: inactive
Potency [10]: inactive
Potency [11]: inactive
Potency [12]: inactive
Potency [14]: inactive
Potency [15]: inactive

CCCCCCCCCCCCN(CCCCCCCCCCCC)CCCCCCCCCCCC
Potency [1]: inactive
Potency [2]: inactive
Potency [3]: inactive
Potency [4]: inactive
Potency [5]: inactive
outcome [6]: inactive
outcome [7]: inactive
Potency [10]: inactive
Potency [11]: inactive
outcome [13]: inactive
Potency [14]: inactive
Potency [15]: inactive

CC(=O)c1ccccc1O
Potency [1]: inactive
Potency [2]: inactive
Potency [19]: inactive
Potency [3]: inactive
Potency [4]: inactive
outcome [6]: inactive
outcome [7]: inactive
outcome [8]: inactive
outcome [9]: inactive
Potency [10]: inactive
Potency [11]: inactive
Potency [12]: inactive
outcome [13]: inactive
Potency [14]: inactive
Potency [15]: inactive

O=C(O)CN(CCOCCOCCN(CC(=O)O)CC(=O)O)CC(=O)O
activity change, negative = inhibition [1]: 0.526% [at 0.349 µM]
activity change, negative = cytotoxicity [2]: 2.94% [at 0.349 µM]
activity change, negative = inhibition [19]: 0.191% [at 0.348 µM]
activity change, negative = cytotoxicity [3]: 5.83% [at 0.348 µM]
activity change, negative = cytotoxicity [4]: 5.81% [at 0.349 µM]
viability change, negative = cytotoxic [5]: 3.24% [at 0.29 µM]
activity change, negative = cytotoxicity [6]: 0.742% [at 0.29 µM]
activation [7]: 3.14% [at 0.29 µM]
activity change, negative = cytotoxicity [10]: 6.91% [at 0.349 µM]
caspase activation [11]: -0.864% [at 0.349 µM]
activity change, negative = cytotoxicity [12]: 10.9% [at 0.349 µM]
caspase-3/7 activation [13]: 0.707% [at 0.349 µM]
activity change, negative = cytotoxicity [14]: 2.16% [at 0.349 µM]
activation [15]: -3.68% [at 0.349 µM]

NC(=O)COCCN1CCN(C(c2ccccc2)c2ccc(Cl)cc2)CC1 (stereo not drawn)
Potency [1]: inactive
Potency [2]: inactive
Potency [19]: inactive
Potency [3]: inactive
Potency [4]: inactive
outcome [6]: inactive
outcome [7]: inactive
outcome [9]: inactive
Potency [10]: inactive
Potency [11]: inactive
Potency [12]: inactive
Potency [14]: inactive
Potency [15]: inactive

COCCCOCCCOC
Potency [1]: inactive
Potency [2]: inactive
Potency [19]: inactive
Potency [3]: inactive
Potency [4]: inactive
Potency [5]: inactive
outcome [6]: inactive
outcome [7]: inactive
outcome [9]: inactive
Potency [10]: inactive
Potency [11]: inactive
Potency [12]: inactive
outcome [13]: inactive
Potency [14]: inactive
Potency [15]: inactive

C[C@H]1C[C@@H](O)CC(C)(C)C1
Potency [1]: inactive
Potency [2]: inactive
Potency [19]: inactive
outcome [6]: inactive
outcome [7]: inactive
outcome [8]: inactive
outcome [9]: inactive
Potency [10]: inactive
Potency [11]: inactive
Potency [12]: inactive
outcome [13]: inactive
Potency [14]: inactive
Potency [15]: inactive

COC(=O)c1c(Cl)c(Cl)c(C(=O)OC)c(Cl)c1Cl
Potency [1]: inactive
Potency [2]: inactive
Potency [4]: inactive
Potency [5]: inactive
outcome [7]: inactive
Potency [10]: inactive
Potency [11]: inactive
Potency [12]: inactive
Potency [14]: inactive
Potency [15]: 21.7 µM (active)

NC(=O)c1ccc([N+](=O)[O-])cc1
Potency [1]: inactive
Potency [2]: inactive
Potency [4]: inactive
Potency [5]: inactive
outcome [6]: inactive
outcome [7]: inactive
Potency [10]: inactive
Potency [11]: inactive
Potency [12]: inactive
outcome [13]: inactive
Potency [14]: inactive
Potency [15]: inactive

CCCCOCCOCCOCCCC
Potency [1]: inactive
Potency [2]: inactive
Potency [19]: inactive
Potency [3]: inactive
Potency [4]: inactive
Potency [5]: inactive
outcome [7]: inactive
outcome [9]: inactive
Potency [10]: inactive
Potency [11]: inactive
Potency [12]: inactive
Potency [14]: inactive
Potency [15]: inactive

NC(=O)c1ccc(N)cc1
Potency [1]: inactive
Potency [2]: inactive
Potency [19]: inactive
Potency [3]: inactive
Potency [4]: inactive
outcome [6]: inactive
outcome [7]: inactive
Potency [10]: inactive
Potency [11]: inactive
Potency [12]: inactive
outcome [13]: inactive
Potency [14]: inactive
Potency [15]: inactive

C/C=C(\C)C#N
Potency [1]: inactive
Potency [2]: inactive
Potency [19]: inactive
Potency [3]: inactive
Potency [4]: inactive
Potency [5]: inactive
outcome [6]: inactive
outcome [7]: inactive
outcome [9]: inactive
Potency [10]: inactive
Potency [11]: inactive
Potency [12]: inactive
outcome [13]: inactive
Potency [14]: inactive
Potency [15]: inactive

CC/C=C\CCOC(C)=O
Potency [1]: inactive
Potency [2]: inactive
Potency [19]: inactive
Potency [3]: inactive
Potency [4]: inactive
Potency [5]: inactive
outcome [6]: inactive
outcome [7]: inactive
Potency [10]: inactive
Potency [11]: inactive
Potency [12]: inactive
Potency [14]: inactive
Potency [15]: inactive
